Results from PubChem BioAssay AID2507 (National Center for Advancing Translational Sciences (NCATS), 2010).
Results filed as inconclusive are left out. Values without a mark were called inactive. The source made the active and inactive calls. Calls follow the shape of the dose curve; as a rule, active = well fitted inhibition curve with a large enough effect; inconclusive = small, poorly fitted or top-dose-only effect, or effect the other way; inactive = flat fitted curve, though single readings scatter.

Test: Secondary Assay for General miRNAs Modulators and/or Inhibitors/Activators of miR-21: miR-30 Firefly Luciferase Assay
Details: HeLa miR-30 FLuc reporter, luminescence, 48 h; series mostly up to 38.3 µM; activity change, negative = inhibition: at the top concentration
Text: MLSCN Grant: 1 R21 NS059478-01 Assay Provider: Qihong Huang, The Wistar Institute NCGC Assay Overview: MicroRNAs (miRNAs) are endogenously encoded small (~20-25 nucleotides), nonprotein-coding RNAs that are involved in post-transcriptional repression of target messenger RNAs (mRNAs) (Le and Hannon, 2004). Estimated to be involved in the regulation of 30% of all protein-coding mRNAs (Filipowicz et al., 2008), miRNAs play a significant role in many biological processes including cellular differentiation and tissue development (Ghildiyal and Zamore, 2009). […] Compounds active in the miR-21 FLuc assay were clustered using Leadscope and active chemical series were prioritized based on chemical properties, potential for medicinal chemistry optimization, and SAR. Within each chemical series, representative compounds were re-acquired to test for activity in a secondary assay based on the quality of their CRC, efficacy, and potency. The secondary assay to determine if compounds active in the miR-21 FLuc assay were potentially specific for miR-21 and were not general modulators of the miRNA pathway was another cell-based FLuc reporter gene assay, this time targeting miR-30. Compounds found active in both the miR-21 FLuc and miR-30 FLuc assays are not considered miR-21 specific compounds, and may be general miRNA modulators.
NCGC Assay Protocol Summary: Reagents: HeLa cells stably expressing firefly luciferase (FLuc) under the control of a CMV promoter (upstream) and a miR-30 binding sequence directly downstream of the gene. These cells also stably express miR-30. Control compounds used were compound C3 (provided by collaborator), N6-phenyladenosine (MP Biomedicals, 0215379625), and DMSO. Assay Summary: 6uL of HeLa miR-30-FLuc cells in assay buffer (DMEM, Invitrogen #21063-029; 10% FBS, HyClone #SH30071.03) were dispensed at 1000cells/well (1.7 x 10^5 cells/mL) into Greiner solid-white TC-treated 1536-well plates using a Multidrop Combi (Thermo Fisher Scientific). Plates were incubated for one hour at 37 degree Celsius, 95% humidity, 5% CO2. These assay plates were then treated with 23nL of compound or DMSO using a Kalypsys pin tool, which allows for delivery of a 24-point titration of each compound to the assay plate, with a final compound concentration ranging from approximately 40uM to 5pM. Assay plates were then incubated for 48 hours. After incubation, plates were allowed to come to RT for one hour prior to delivery of 3uL of 3X luciferase detection reagent. After a 15 minute incubation to allow for cell lysis, luciferase activity was measured using a ViewLux CCD imager (PerkinElmer), with an average exposure time of 2-12 seconds. Keywords: NIH Roadmap, MLPCN, MLSMR, qHTS, miR-21, miR-30, microRNA, firefly luciferase, FLuc.

| Compound | Potency | activity change, negative = inhibition |
| --- | --- | --- |
| COc1nc(Nc2cccc(C(F)(F)F)c2)nc(OC)n1 | 22.5 µM (active) | – |
| COc1ccc(OCC(=O)Nc2ccc(-c3nc4cc(C)c(C)cc4o3)cc2)cc1 | 0.798 µM (active) | – |
| O=C(CSc1nnc(-c2ccccn2)o1)Nc1cccc(Cl)c1 | 1.13 µM (active) | – |
| CCc1ccc2oc(C(=O)Nc3nonc3CC)c(C)c2c1 | 3.56 µM (active) | – |
| COc1ccccc1NC(=O)C/C(C)=N/NC(=O)c1ccccn1 | – | -7.18% |
| Cc1c(-c2nsc(NC(=O)c3cccs3)n2)nnn1-c1ccc(F)cc1 | 0.895 µM (active) | – |
| O=C(CSc1nnc(-c2ccncc2)o1)Nc1nncs1 | – | 0.64% |
| CC(=O)c1cnc2nc(SCc3ccccc3)nn2c1C | 12.6 µM (active) | – |
| Cc1cc(C)cc(NC(=O)CSc2nnc(CNC(=O)c3ccco3)o2)c1 | – | 4.57% |
| CC(C)COc1ccc(C(=O)Nc2cc(-c3ccccc3)no2)cc1 | 2.25 µM (active) | – |
| COc1ccc(NC(=O)CSc2nc(SC)ns2)c(OC)c1 | 5.04 µM (active) | – |
| COc1cccc(NC(=O)CSc2nnc(-c3cccs3)o2)c1 | 5.65 µM (active) | – |
| Cc1ccc(NC(=O)Cn2nnc(-c3nc(-c4ccc(Cl)cc4)no3)c2N)cc1C | – | -16.2% |
| Cc1c(-c2nnc(SCC(=O)Nc3ccccc3F)o2)nnn1-c1ccc(F)cc1 | 4 µM (active) | – |
| CCc1nonc1NC(=O)c1oc2ccccc2c1C | 12.6 µM (active) | – |
| COc1ccc(NC(=O)CSc2nnc(-c3cccs3)o2)cc1 | 3.56 µM (active) | – |
| CSc1nsc(SCC(=O)Nc2ccc(F)cc2F)n1 | 12.6 µM (active) | – |
| COc1ccc(C(=O)Nc2nnc(C(C)C)s2)cc1OC | 7.98 µM (active) | – |
| c1ccc(CSc2nnc3ccc(-c4cccs4)nn23)nc1 | 11.3 µM (active) | – |
| CCc1nonc1NC(=O)c1oc2cc(C)c(C)cc2c1C | 3.18 µM (active) | – |

| Compound | Potency | activity change, negative = inhibition |
| --- | --- | --- |
| COCC(=O)Nc1c(C(=O)Nc2ccc3c(c2)OCCO3)oc2ccccc12 | 0.634 µM (active) | – |
| Cc1ccccc1OCCn1cnc2c(N)ncnc21 | – | -28.9% |
| Nc1c(-c2nc(-c3ccccc3Cl)no2)nnn1-c1ccccc1F | 0.4 µM (active) | – |
| CCc1cccc(-n2nnc(-c3nsc(NC(=O)c4cccs4)n3)c2C)c1 | 7.11 µM (active) | – |
| CC(C)C(=O)Nc1nc2c(s1)CC(C(C)(C)C)CC2 (stereo not given) | 0.895 µM (active) | – |
| COc1ccc(NC(=O)c2ncn(-c3ccccc3)n2)cc1Cl | 14.2 µM (active) | – |
| COc1ccc(OCC(=O)Nc2cc(-c3nc4ccccc4s3)ccc2C)cc1 | 4.49 µM (active) | – |
| COc1ccc(-c2nc(SCc3ccccc3)n(S(C)(=O)=O)n2)cc1 | 11.3 µM (active) | – |
| COc1ccc(-n2nnc(-c3nc(-c4cccs4)no3)c2N)cc1OC | – | -14.2% |
| COc1ccc(CNc2nc(-c3ccco3)nn2C(=O)CC(C)C)cc1 | 11.3 µM (active) | – |
| Cc1cc(SCC(=O)Nc2nsc(-c3ccc(C(C)(C)C)cc3)n2)nc2ccccc12 | 2 µM (active) | – |
| CC(C)(C)c1ccc(NC(=O)CSc2nnc(-c3n[nH]c4ccccc34)o2)cc1 | 11.3 µM (active) | – |
| COc1ccccc1C(=O)n1nc(-c2ccco2)nc1NCc1ccc(Cl)cc1 | 7.98 µM (active) | – |
| COc1ccc(-c2csc(NC(=O)COC(=O)c3ccc(Br)o3)n2)cc1 | 2.25 µM (active) | – |
| Cc1cc(C)c2c(N)c(C(=O)Nc3ccccc3F)sc2n1 | 1.79 µM (active) | – |
| CS(=O)(=O)n1nc(-c2ccc(Cl)cc2)nc1SCc1ccccc1 | 10 µM (active) | – |
| COc1ccc(NCc2cccn2-c2nnc(N3CCC(C)CC3)s2)c(OC)c1 | 1.79 µM (active) | – |
| N#Cc1cc2cc3c(cc2nc1SCC(=O)N1CCOCC1)OCO3 | 0.798 µM (active) | – |
| Cc1ccc(Nc2ncnc(N)n2)cc1C | 10 µM (active) | – |
| COc1ccccc1NC(=O)CSc1nnc(-c2ccccn2)o1 | 5.04 µM (active) | – |
